PubChem BioAssay

Experiment: A549 cell viability effects, profiling panel, calcein-AM fluorescence, 48 h, basal (AID 1162); also: test concentration not given here
Details: higher = more signal

SMILES	z-score
CCOC(=O)C[C@H]1[C@H](OC(=O)Cc2ccc3c(c2)OCO3)[C@@H](NC(=O)c2ccc3ccccc3n2)c2cc(OCCCO)ccc2N1C(=O)c1ccccc1	0.776
COc1ccc([Si](C)(C)[C@@H]2[C@@H](CC(=O)N(CCO)Cc3ccccc3)O[C@]3(C(=O)N(Cc4cccc(N5CCCCC5=O)c4)c4ccccc43)[C@H]2C)cc1	-1.2
C=C[C@@H](OC)[C@H](OC(=O)Nc1ccc(OC)cc1)c1ccc(O)c(F)c1	-0.705
CCCCCC1=C2CNC(C)(C(=O)OC)C=C2C(C)C1=O (stereo unspecified)	-1.23
O=C1NC(=O)C2C1C=CC(C(O)c1ccco1)N2Nc1ccc(Cl)cc1Cl (stereo unspecified)	-0.396
CCC#CCN(Cc1ccccc1Br)[C@H](/C=C/C1CC1)[C@@H](O)Cc1ccccc1	-0.382
COc1ccc([Si](C)(C)[C@@H]2[C@@H](CC(=O)N3Cc4ccccc4C[C@H]3CO)O[C@]3(C(=O)N(Cc4ccc(N5C(=O)c6cccc7cccc5c67)cc4)c4ccccc43)[C@H]2C)cc1	0.396
[N-]=[N+]=Nc1ccccc1C[C@@]1(C(=O)NCCN2CCOCC2)N=C(c2ccc(OCCCO)cc2)O[C@@H]1c1ccccc1N=[N+]=[N-]	-1.96
CC1=C2[C@@H](CCc3ccccc3)OB(O)C[C@@H]2[C@@H]2C(=O)N(Cc3ccccc3)C(=O)[C@@H]2C1	-0.261
CC1CC/C=C\[C@H]2OC34C=CCN(Cc5ccccc5)C(=O)[C@H]3N(C(CO)C(C)C)C(=O)[C@@H]4C2C(=O)O1 (stereo partly specified)	0.743
COc1cccc(C)c1NC(=O)O[C@H]1[C@H](OC(=O)Nc2ccc3c(c2)OCO3)[C@@H](OC(=O)Nc2ccc3c(c2)OCO3)[C@@H](OC)O[C@@H]1CO	-0.551
